# Sampled rows, rich in hits. Any-hit rate of the full collection: about 9.3%.
# FMDV inh: High Throughput Screening for Foot and Mouth Disease Virus Antivirals; AID 1159524, 2015; FMDV antiviral cell-based qHTS; Potency, µM (top dose mostly 57.9 µM), for inactives: at the top dose activity change, negative = inhibition, hits mostly inhibitors; 410,000 compounds, 1.2% hits; calls by dose curve; tested in HEK293T cells; note: read-out not given here; potency is the fitted concentration of half-maximal effect; nearly all actives have a fitted effect of over 45% in size
# HCMV inh: qHTS Assay for inhibitors of the human cytomegalovirus (HCMV). 410,000 compounds, 4.5% hits. HFF cells, HCMV-luciferase reporter, 72 h; active compounds read low. activity change, negative = inhibition, % at 57.5 µM. AID 1259415, 2018; in the data active = activity change below about -60%; inconclusive = no clear call, values can overlap the other calls; inactive = above about -39%
#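 HFF cells seeded 16 h at 37C, treated with compounds, infected with luciferase-reporter HCMV at MOI 1 PFU/cell; luciferase read at 72 h post infection, normalized to buffer-only and Salinomycin controls.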
# Sm TGR block: qHTS Assay for the Inhibitors of Schistosoma Mansoni Peroxiredoxins | Schistosoma mansoni thioredoxin glutathione reductase (TGR), Q962Y6 | purified TGR, DTNB reduction, TNB absorbance 405 nm | Potency, µM (highest dose often 114 µM), for inactives: top-dose activity change, negative = inhibition, actives largely listed as inhibitors | 360,000 compounds, 3% hits; note: potency is the fitted concentration of half-maximal effect; nearly all actives have a fitted effect of over 60% in size
#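 First, TGR (20 nM dispensed) and NADPH were mixed with compound. Second, a 15 min room-temperature incubation followed. Third, further NADPH and then DTNB were added to start the reaction. Finally, TNB absorbance was monitored kinetically.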
# Vaccinia mCherry: qHTS for Stage-Specific Inhibitors of Vaccinia Orthopoxvirus: mCherry Reporter Primary qHTS | AID 720579, 2013 | 310,000 compounds, 0.63% hits | Vaccinia virus mCherry reporter infection, fluorescence | Potency, µM (top dose mostly 36.5 µM), for inactives: at the highest dose activity change, negative = inhibition, actives largely listed as inhibitors; calls by dose curve; tested in A549 cells; note: potency is the fitted concentration of half-maximal effect; nearly all actives have a fitted effect of over 35% in size
# HCV inh: qHTS Assay for Inhibitors of Hepatitis C Virus (HCV) | Huh7.5.1 HCVcc-Cre infection, luciferase reporter, 44 h | Potency, µM (top dose mostly 41.8 µM), for the others: top-dose activity change, negative = inhibition, most hits filed as inhibitors | 340,000 compounds, 3.4% hits | AID 651820, 2012; note: potency is the fitted concentration of half-maximal effect
#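 Cells (1,000/well) were plated 4 h before compound, then infected with HCVcc-Cre virus (~0.5 moi). After 44 h further culture, infection was read as luciferase luminescence following a 15 min substrate incubation at room temperature.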
# Vaccinia Venus: qHTS for Stage-Specific Inhibitors of Vaccinia Orthopoxvirus: Venus Reporter Primary qHTS; Vaccinia virus Venus reporter expression, fluorescence; Potency, µM (doses to about 36.5 µM), for the others: at the highest dose activity change, negative = inhibition, hits mostly inhibitors; 330,000 compounds, 0.46% hits; calls by dose curve; tested in A549 cells; note: potency is the fitted concentration of half-maximal effect; nearly all actives have a fitted effect of over 30% in size
# Numbers without * were called inactive; i = inactive; ? = inconclusive; / = no result shown; + = active, no number; [ ] = another dose, or the depositor's remark. Unless noted, calls come from the whole dose curve; as a rule, active = well fitted curve in the direction sought with a large enough effect; inconclusive = small, poorly fitted or top-dose-only effect, or another doubt; inactive = no such curve, though single readings can be large; an effect the other way counts as inactive or inconclusive. % is set by controls: 0 for no effect and ±100 for the full control effect.
SMILES,FMDV inh,HCMV inh,Sm TGR block,Vaccinia mCherry,HCV inh,Vaccinia Venus
Cc1cccc(Oc2ccccc2NC(=O)CN2C(=O)NC3(CCCC3)C2=O)c1,-5%,-10,5%,-2%,?,-14%
CN(C)c1cc[n+](CC(=O)Nc2ccc(Cl)cc2)cc1,-36%,-89*,7%,/,-20%,/
Cc1ccc(-c2ccc(=O)n(CC(=O)NCCN(CC(C)C)CC(C)C)n2)cc1,-21%,-20,-15%,/,-4%,/
COC(=O)c1cc(S(=O)(=O)C(C)C)c(S(C)=O)s1 (stereo not given),-18%,-66*,35µM*,10µM*,17%,?
O=C(NCc1cccc(F)c1)c1cccc(OC2CCN(C(=O)C3CC3)CC2)c1,28µM*,?,-5%,-8%,/,?
CC(OC(=O)C1=COCCO1)C(=O)NC(C)c1ccc(Cl)cc1Cl (stereo not given),-5%,-37,-12%,-4%,46%,-19%
Cc1ccc(N(CC(=O)N2CCN(c3cccc(Cl)c3)CC2)S(=O)(=O)c2c(C)noc2C)cc1,-14%,-20,0%,-17%,/,-15%
Cc1cccc2sc(N(CCN3CCOCC3)C(=O)CCS(=O)(=O)c3ccccc3)nc12,0%,4,45µM*,i,2%,-10%
Cc1c(C(=O)OCC(O)=C(C#N)c2nc3ccccc3[nH]2)oc2ccc(Br)cc12,-16%,-8,/,i,21%,0%
O=C(Nc1cccc(-c2cn3c(n2)SCC3)c1)c1ccc2ccccc2n1,17%,312,2%,-14%,-59%,-6%
COC/C=C/C1=CC2=CC(=O)C(C)(OC(=O)c3cnc4ccccc4n3)C(=O)C2=CN1CCOC (stereo not given),-15%,-3,/,i,10%,-9%
Nc1c(C(=O)CSc2nc3ccccc3o2)c(=O)[nH]c(=O)n1C1CC1,1%,+,-1%,/,?,/
COc1ccc(OC)c(NS(=O)(=O)c2ccc3c(c2)n(C)c(=O)n3C)c1,22%,54,1%,-10%,-13%,-5%
CN(C)CCNC(=O)C1(O)c2cc(Br)ccc2NC(=O)N1c1ccc(Cl)cc1 (stereo not given),-7%,-29,-29%,-27%,23%,-16%
O=C(c1cnn2c1NC(c1ccco1)CC2C(F)(F)F)N1CCN(c2cccc(Cl)c2)CC1 (stereo not given),?,-22,?,/,10µM*,?
Cc1ccc(N=C2NC(=O)/C(=C\c3ccsc3)S2)c(C)c1,4%,-72*,6%,-19%,-23%,-28%
CC1(C)Cc2c(c(N3CCOCC3)nc3sc4c(NCCN)ncnc4c23)CO1,-12%,0,/,/,7.1µM*,/
CCC1CCCCN1C(=O)c1c[nH]c2ccc(S(=O)(=O)N(C)c3ccc(Cl)cc3)cc2c1=O (stereo not given),/,?,-18%,-14%,-5%,-6%
CC(C)=CCNc1ncnc2c1c(C#N)cn2C1OC(CO)C(O)C1O (stereo not given),-19%,59,/,-17%,?,-26%
Cc1ccc(C(=O)Nc2cccc3ccccc23)o1,0%,-12,/,-16%[7.34 µM],-7%,-8%[7.34 µM]
O=C(Nc1ccc(-c2cn3c(n2)SCC3)cc1)c1ccc2ccccc2n1,25µM*,10,0%,-11%,?,-16%
COC(=O)C(C(=O)Nc1ncccn1)C1CCCCCC1 (stereo not given),-14%,7,7%,/,5%,-6%
COCCn1c(C)cc(C(=O)CSc2nc3ccccc3s2)c1C,16µM*,-83*,-3%,?,10µM*,-29%
Cn1cc[n+](C)c1P(=S)(c1ccccc1)c1ccccc1,-10%,-10,0%,i,8%,-6%
Cc1nnc(SCc2cc(=O)[nH]c(Nc3nc(C)c4cc(C)c(C)cc4n3)n2)s1,3%,?,0%,-4%,-18%,-14%
SMILES,FMDV inh,HCMV inh,Sm TGR block,Vaccinia mCherry,HCV inh,Vaccinia Venus
CCc1ccc(NS(=O)(=O)c2ccc(OC)c3ncccc23)cc1,17%,-20,-11%,-17%,-3%,-9%
COc1cccc(CN(C)C(=O)c2cccc(S(=O)(=O)N3CCN(c4ccccc4)CC3)c2)c1OC,18µM*,-70*,/,/,7.1µM*,/
Cc1ccc(C2=NN(CCC(=O)NCc3ccc4c(c3)OCO4)C(=O)CC2)cc1,0%,-26,-3%,-18%,-2%,-26%
O=C(NC1CC1)C1=C[C@H](C2CCCCC2)C[C@H](OCCCCO)O1,4%,-64*,-5%,i,12%,-15%
O=C(NCCCc1ccccc1)c1cccc(NC(=O)C2CCCCC2)c1,-15%,-11,/,i,4.5µM*,-26%
CC(=O)c1c(C)[nH]c(C(=O)NCc2cccc(Cl)c2)c1C,13%,-1,-13%,i,11µM*,-10%
COc1ccc(Cc2n[nH]c(=S)o2)cc1,2%,-25,35µM*,i,15%,-14%
COc1ccc(CN(C(=O)CN2C(=O)NC3(CCC(C)CC3)C2=O)C(C)Cc2cccs2)cc1 (stereo not given),-21%,-4,2%,/,?,/
NC(=O)c1c(NC(=O)c2ccc(F)cc2)sc2c1CCC2,24%,77,?,-4%,?,-20%
COC(=O)/C=C/c1cccc(N(Cc2ccc(-c3ccc(N(C)C)cc3)cc2)C(=O)C2CCCCC2)c1,-5%,/,/,/,/,/
O=C(C1CCCN(c2ncnc3c2nc2n3CCCCC2)C1)N1CCN(c2cccc(Cl)c2)CC1 (stereo not given),?,-29,-6%,/,?,/
CCn1c(=O)n(CC)c2cc(N3CCCC3)c(NC(=O)c3cccc(C)c3)cc21,?,0,?,?,13µM*,-16%
Cc1ccc(-c2cnc(C3CC3)o2)cc1S(=O)(=O)Nc1cccc(C#N)c1,20%,-84*,1%,-27%,/,-26%
C1=CC2c3ccccc3NC(c3ccncc3)C2C1 (stereo not given),?,-12,2.5µM*,0%,-35%,-6%
Cc1cc(NCCCN2CCOCC2)n2ncc(-c3ccc(Cl)cc3)c2n1,28%,55,7%,/,13µM*,/
Cc1ccc(N2C(=O)NC(=O)/C(=C\C=C\c3ccco3)C2=O)cc1,20µM*,-100*,11µM*,/,?,/
